54 compounds from ChEMBL document CHEMBL3988442, “University of Dundee, Small-Polar-MMV Screening Library” (2021) can be followed below.

SMILES strings stand for the structures. In all, about 67,000 compounds went through this assay and about 300 (0.45%) showed an effect of 50% or more. The entries come from a sample that favours strong results as a whole.

The target of the assay is Polyketide synthase Pks13 (Mycobacterium tuberculosis (strain ATCC 25618 / H37Rv)) (UniProt I6X8D2). Nature of the assay: Mycobacterium tuberculosis Polyketide synthase 13 Thioesterase (PKS13). Details: scale not given: in the data most compounds retested in dose-response had high values. To be noted: 30 µM. The class given is functional.
Chain of Polyketide synthase Pks13 (Mycobacterium tuberculosis (strain ATCC 25618 / H37Rv)) (I6X8D2 whole entry): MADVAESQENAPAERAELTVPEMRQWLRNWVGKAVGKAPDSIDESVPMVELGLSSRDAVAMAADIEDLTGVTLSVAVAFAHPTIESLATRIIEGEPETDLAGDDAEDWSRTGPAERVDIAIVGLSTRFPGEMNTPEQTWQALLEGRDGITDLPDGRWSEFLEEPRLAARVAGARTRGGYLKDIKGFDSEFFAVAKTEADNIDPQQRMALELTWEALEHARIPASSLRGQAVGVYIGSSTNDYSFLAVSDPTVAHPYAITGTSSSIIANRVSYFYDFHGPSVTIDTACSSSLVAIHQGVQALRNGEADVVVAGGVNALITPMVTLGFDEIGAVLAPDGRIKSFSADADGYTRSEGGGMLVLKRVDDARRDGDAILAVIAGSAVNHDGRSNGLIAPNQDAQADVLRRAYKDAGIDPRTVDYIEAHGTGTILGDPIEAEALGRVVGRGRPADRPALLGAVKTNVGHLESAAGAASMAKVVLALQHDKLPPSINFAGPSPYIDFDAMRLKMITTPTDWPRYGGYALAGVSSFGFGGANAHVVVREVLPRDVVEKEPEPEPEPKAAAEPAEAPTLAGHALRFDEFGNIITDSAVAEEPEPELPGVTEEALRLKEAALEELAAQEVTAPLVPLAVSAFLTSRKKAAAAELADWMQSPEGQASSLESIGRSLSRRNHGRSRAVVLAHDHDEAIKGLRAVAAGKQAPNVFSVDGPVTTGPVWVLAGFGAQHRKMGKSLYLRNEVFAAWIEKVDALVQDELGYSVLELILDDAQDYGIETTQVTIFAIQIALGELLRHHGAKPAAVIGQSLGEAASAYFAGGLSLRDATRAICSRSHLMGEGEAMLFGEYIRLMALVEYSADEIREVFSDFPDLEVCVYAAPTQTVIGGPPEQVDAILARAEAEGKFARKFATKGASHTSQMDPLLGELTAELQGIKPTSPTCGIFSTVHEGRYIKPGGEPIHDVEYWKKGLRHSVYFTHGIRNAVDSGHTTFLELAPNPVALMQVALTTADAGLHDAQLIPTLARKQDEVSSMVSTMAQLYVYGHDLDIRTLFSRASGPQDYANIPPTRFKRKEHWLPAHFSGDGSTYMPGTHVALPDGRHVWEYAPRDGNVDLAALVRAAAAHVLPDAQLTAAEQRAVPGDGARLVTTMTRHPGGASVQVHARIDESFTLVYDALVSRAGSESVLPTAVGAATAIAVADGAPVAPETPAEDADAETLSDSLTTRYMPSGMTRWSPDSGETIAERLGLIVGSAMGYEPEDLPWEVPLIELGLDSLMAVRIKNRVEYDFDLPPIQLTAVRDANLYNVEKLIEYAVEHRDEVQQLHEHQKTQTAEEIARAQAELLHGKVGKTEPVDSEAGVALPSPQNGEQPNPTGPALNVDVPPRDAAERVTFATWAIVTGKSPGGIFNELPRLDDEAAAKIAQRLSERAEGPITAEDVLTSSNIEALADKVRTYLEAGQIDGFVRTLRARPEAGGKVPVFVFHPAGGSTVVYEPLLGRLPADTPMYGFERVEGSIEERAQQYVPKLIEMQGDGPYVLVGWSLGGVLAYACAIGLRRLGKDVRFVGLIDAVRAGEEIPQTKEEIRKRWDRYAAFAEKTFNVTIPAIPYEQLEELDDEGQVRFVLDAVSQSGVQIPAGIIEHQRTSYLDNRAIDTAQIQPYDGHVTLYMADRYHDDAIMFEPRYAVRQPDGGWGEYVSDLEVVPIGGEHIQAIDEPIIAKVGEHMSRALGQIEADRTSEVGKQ
As to `CCOC(=O)[C@@H]1[C@@H](c2ccccc2)CN2CCN(S(C)(=O)=O)C[C@H]12`, the Percent Effect was -1.54%.

For `CCOC(=O)[C@@H]1[C@@H](c2ccccc2)CN2CCN(C(=O)C3CC3)C[C@H]12`, the Percent Effect came to -34.9%.

For `Cc1ccc(CC(=O)N2CC[C@@H]3NC(=O)CC[C@@H]32)cc1`, the Percent Effect is -1.54%.

In the case of `COc1ccc2nc(C[C@@H]3C[C@@H](C(C)C)[C@H](CN)C=C3C)[nH]c2n1`, the Percent Effect was 56.2%.

Regarding `CC(=O)N1CCCC1c1cccc(Cc2ccccc2F)n1` (centres undefined), the Percent Effect is -41.9%.

Turning to `CCOc1ccc2[nH]c(=O)c(CN3CCCC3c3ccccn3)cc2c1` (centres undefined), the Percent Effect was -32.9%.

As for `O=C(c1cnccn1)N1CC[C@H]2C[C@@H](c3ccncn3)O[C@@H]2C1`, the Percent Effect was -4.56%.

As for `CNC(=O)c1cnc(/C=C/c2cc(OC)cc(OC)c2)s1`, the Percent Effect is 54.2%.

As for `c1cnc(N2C[C@H]3CCN(Cc4ccncc4)C[C@H]3C2)nc1`, the Percent Effect was -10.9%.

For the compound `Cc1cccc(CN2C(=O)CC[C@@H]3[C@H]2CCN3Cc2nccn2C)n1`, the Percent Effect was -58.5%.

With `O=C1O[C@@H]2CN(c3ccncc3)C[C@@H]2N1CCCc1ccc(F)cc1`, the Percent Effect is -35.8%.

For the compound `O=C(CO[C@@H]1CC[C@H]2[C@H]1OCCN2c1ncccn1)N1CCCC1`, the Percent Effect was -31.3%.

With `CC(C)OCc1ncn2c1CN(Cc1nccs1)CCC2`, the Percent Effect turned out to be 54.5%.

Regarding `Cc1cc(C2CCCCN2C(=O)c2cccn2C)nc2nccn12` (centres undefined), the Percent Effect is 8.03%.

On to `Cc1cc(C)n(-c2cncc(NCCNC(=O)C(C)C)n2)n1`, for which the Percent Effect is 35.4%.

Consider `CN1C(=O)C[C@@H]2[C@@H]1CCN2C(=O)c1ccc[nH]1`, for which the Percent Effect was -5.06%.

Take `Cc1cc(CN(C)C(=O)c2ccc(C(F)(F)F)nc2)no1`: the Percent Effect is -4.93%.

On to `CCS(=O)(=O)N1C[C@H](c2nc(C)no2)C[C@H]2OCC[C@H]21`, for which the Percent Effect is 5.36%.

For the compound `CS(=O)(=O)N1C[C@@H]2CC[C@H](C1)N(CCC(=O)NCc1ccco1)C2`, the Percent Effect was -13.4%.

Turning to `COCC(=O)N1CCc2cccc(S(=O)(=O)N3CCOCC3)c2C1`, the Percent Effect was -3.94%.

Regarding `O=C([C@@H]1COC[C@H]2CN(C3CCOCC3)C[C@H]21)N1CCCO1`, the Percent Effect was 35.9%.

In the case of `COc1ccc(CN2C[C@@H]3OCCN(c4ncccn4)[C@@H]3C2)cc1`, the Percent Effect stood at -27.4%.

Turning to `Cn1cc(C[C@H]2[C@H](N3CCOCC3)CCN2c2ncc(F)cn2)cn1`, the Percent Effect worked out at 56%.

As to `CCN(C(=O)c1cnc(-c2ccc3c(c2)OCO3)s1)C1CC1`, the Percent Effect amounted to 28.9%.

For the compound `COCCNC(=O)C[C@@H]1COC[C@H]2CN(Cc3cccnc3)C[C@@H]12`, the Percent Effect is 7.6%.

As for `CC1(C)O[C@@](C)([C@H]2CC3(CCN(c4cnccn4)CC3)CO2)CC[C@@H]1O`, the Percent Effect is -3.99%.

Turning to `CCn1c(SCC(=O)N2CCOCC2)nc2cc(C)[nH]c2c1=O`, the Percent Effect is 11.1%.

Consider `COCCN1CCCC2(CCN(c3nccnc3N(C)C)C2)C1=O` (centres undefined), for which the Percent Effect turned out to be 60.4%.

Regarding `Fc1ccc(CN2CCO[C@H]3[C@H](OCC4CC4)CC[C@@H]32)cc1`, the Percent Effect was -2.1%.

Regarding `Cc1ccc(-c2nnc([C@H]3CCN(C4CCC4)C3)o2)cc1`, the Percent Effect came out at 11.8%.

`CNC(=O)c1cc2c(nc1NCC1CC1)CCN(S(=O)(=O)C1CC1)CC2`: the Percent Effect was determined as -32.9%.

On to `Clc1ccc(-c2nnc([C@H]3CCN(C4CCCCC4)C3)o2)cc1`, for which the Percent Effect came to -3.49%.

Consider `Cc1nc2cc(C3CCCCN3C(=O)C3CC3)nn2c(O)c1C` (centres undefined), for which the Percent Effect is 9.02%.

On to `CC(=O)N1CCCC(c2ccc(Br)cn2)C1` (centres undefined), for which the Percent Effect is -6.19%.

Regarding `N#Cc1cccc(N2CCC(CO)(CCCc3ccccc3)CC2)n1`, the Percent Effect worked out at 67.6%.

With `CNC(=O)c1cc2c(nc1NCC(C)C)CCN(CC1CC1)CC2`, the Percent Effect was found to be 51.6%.

In the case of `O[C@@H]1C[C@@](CNCC2CC2)(COc2cccnc2)C[C@@H]1O`, the Percent Effect is -28.2%.

Regarding `O=C(c1ccc(-n2cncn2)cc1)N1CCN(c2cnccn2)CC1`, the Percent Effect stood at -11.1%.

For `CCCNCc1cc2c(C)cc(C)cc2n2c(=O)n(C)nc12`, the Percent Effect stood at 33.4%.

As for `CN1CC2(CCCN(Cc3nnc(-c4ccco4)o3)CC2)OC1=O` (centres undefined), the Percent Effect came out at 62.4%.

Regarding `CCC(=O)N1CCCCC[C@@H]2[C@@H]1[C@H](c1cccc(F)c1)CN2C`, the Percent Effect is -27%.

On to `CCn1cc(-c2cc(-c3cc(CN(C)C)cs3)nc(N)c2C#N)c(C)n1`, for which the Percent Effect was found to be 76.9%.

On to `CN(C)C(=O)c1cn[nH]c1C1(C)CCN(c2ncccn2)CC1`, for which the Percent Effect is 72.9%.

On to `C=Cn1ncc(CN2C[C@@H]3CCCN3C[C@@H]2CCSC)c1C`, for which the Percent Effect was -1.08%.

As for `CNC(=O)N1C[C@H]2N(c3ncccn3)CCC[C@@]2(C(=O)NCC2CC2)C1`, the Percent Effect is -22%.

`CN(C)CCO[C@H]1CN(C(=O)c2cscn2)[C@@H]2COC[C@H]12`: the Percent Effect is 4.36%.

Regarding `CN(C)CC(=O)N1Cc2nc(C(=O)NCc3ccccc3)oc2C1`, the Percent Effect is 72.3%.

`Cn1ccc(C(=O)N2C[C@@H]3CCN(c4cnccn4)C[C@@H]3C2)n1`: the Percent Effect was -2.86%.

For `Cc1ccc(OCc2occc2C(=O)N2C[C@@H]3[C@@H](CN(C)C)[C@@H]3C2)cc1`, the Percent Effect was -36.4%.

As to `Cc1cccn2c(=O)cc(CSCC(=O)Nc3nnc(C(C)C)s3)nc12`, the Percent Effect was determined as 98.2%.

Turning to `CC(C)CNC(=O)c1cn(-c2ccccn2)c(=O)c2ccccc12`, the Percent Effect was 42.5%.

Turning to `Cc1nnc([C@@H]2CC[C@@H]3[C@@H](CCN3Cc3ccccn3)O2)o1`, the Percent Effect is -21.9%.

For `CN(C)C(=O)CN1C[C@@H]2CC[C@H](C1)N(C(=O)Cc1ccccc1Cl)C2`, the Percent Effect is -15.3%.

In the case of `CC1(C)Cc2ccccc2-c2nc(NCCO)[nH]c(=O)c21`, the Percent Effect was 88.1%.
